Measurements as given in PubChem BioAssay AID628 (Vanderbilt High Throughput Screening Facility, 2007).
The campaign covered roughly 64,000 compounds. About 2,200 (3.4%) were called active. This is one part of a sample in which actives are shown more often than they occur.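 How the source made its calls: active means calcium fluorescence response, raw or row-and-column corrected B-score, differing from the plate sample mean either way at a set confidence level, mostly lower; inactive means the rest.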

target: Muscarinic acetylcholine receptor M1 (Rattus norvegicus) (UniProt P08482); experiment: antagonists of rat M1 muscarinic receptor (AID 628); conditions: CHO-M1 cells, Fluo-4 calcium, ACh EC80 antagonist mode; at 10 µM; stronger effect = lower value
Sequence (P08482 whole entry, looked up): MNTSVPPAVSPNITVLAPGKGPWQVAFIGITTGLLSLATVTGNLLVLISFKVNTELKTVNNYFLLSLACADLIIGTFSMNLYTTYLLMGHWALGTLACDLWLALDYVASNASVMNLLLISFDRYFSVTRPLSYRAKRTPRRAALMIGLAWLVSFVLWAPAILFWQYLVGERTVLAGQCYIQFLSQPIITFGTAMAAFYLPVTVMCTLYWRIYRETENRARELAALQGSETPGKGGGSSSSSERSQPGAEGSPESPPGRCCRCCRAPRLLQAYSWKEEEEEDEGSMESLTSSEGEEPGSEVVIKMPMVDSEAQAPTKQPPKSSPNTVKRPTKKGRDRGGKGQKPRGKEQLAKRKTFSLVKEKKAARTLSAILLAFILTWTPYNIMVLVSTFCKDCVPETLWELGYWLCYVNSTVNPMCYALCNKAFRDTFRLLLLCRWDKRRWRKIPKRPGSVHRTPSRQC

| SMILES | B-score |
| --- | --- |
| C=C(C)Cn1c(N2CCCC2)nc2c1c(=O)[nH]c(=O)n2C | -2.42 (active) |
| Cc1ccc(-c2nn(-c3ccccc3)cc2CN(Cc2ccccc2)C(=O)CCC(=O)O)o1 | -0.258 (inactive) |
| CCC1=C(C(=O)OC)C(c2cc(OC)ccc2OC)C(C#N)=C(N)O1 (centres undefined) | 0.513 (inactive) |
| COc1ccc(Br)cc1/C=N/n1c(C)nnc1C | 0.304 (inactive) |
| Cn1c(-c2ccc(F)cc2)cnc1SCC(=O)NCc1ccco1 | 0.325 (inactive) |
| COC(=O)Nc1ccc(S(=O)(=O)N(C)CC(F)(F)C(F)F)cc1 | 0.467 (inactive) |
| CCOc1ccccc1C1CC(c2ccccc2)Nc2nc(N)nn21 (centres undefined) | 0.59 (inactive) |
| CCOC(=O)c1c(NC(=O)CSc2nnc(C)c(=O)[nH]2)sc2c1CCC2 | 0.293 (inactive) |
| COC(=O)c1ccc(NC(=O)CN(c2ccc(C)cc2)S(=O)(=O)c2c(C)n[nH]c2C)cc1 | -1.39 (active) |
| CC(C)Oc1ccc(C2NC(=O)NC2=O)cc1 (centres undefined) | -0.129 (inactive) |
| CCOC(=O)C1CCCN(C(=O)C2CCN(c3nnc(-n4cccc4)s3)CC2)C1 (centres undefined) | -0.147 (inactive) |
| COC(=O)c1cc(NC2c3ccccc3C(=O)N2c2ccc(Cl)cn2)cc(C(=O)OC)c1 (centres undefined) | 0.743 (inactive) |
| CC(C)(CSc1nncn1/N=C/c1ccco1)NS(=O)(=O)c1ccc(Cl)cc1 | -0.0125 (inactive) |
| COc1cc(C2C(C#N)=C(C)NC3=C2C(=O)CC(C)(C)C3)ccc1O (centres undefined) | 0.109 (inactive) |
| COc1cccc(-c2nnc(N(C)C(=O)c3ccno3)s2)c1 | 0.344 (inactive) |
| CCOc1ccc(C2C(C(=O)NC)=C(C)Nc3nc4ccccc4n32)cc1OC (centres undefined) | -3.24 (active) |
| CCOC(=O)CSc1nnc(NC(=O)c2cccc(S(=O)(=O)N3CCCC3)c2)s1 | 0.563 (inactive) |
| O=S(=O)(O)c1nc2ccccc2n1Cc1ccc(Cl)cc1 | 0.456 (inactive) |
| CN1CCN(c2ccc(NC(=O)COc3ccc(Cl)cc3Cl)cc2)CC1 | -3.05 (active) |
| CCOC(=O)c1c(C)n(C)c2ccc(OC)c(NC(=O)CN3CCC4(CC3)OCCO4)c12 | -0.00466 (inactive) |
| COC(=O)Cc1cc(=O)n(-c2nc3ccccc3s2)[nH]1 | 0.181 (inactive) |
| CCOC(=O)N1CCN(C(=O)C2CC(c3ccc(F)cc3)=NO2)CC1 (centres undefined) | 1.56 (inactive) |
| COc1ccc(CCNc2ncnc3nc[nH]c23)cc1OC | -0.37 (inactive) |
| O=C(Nc1ccncc1)c1cc2ccccc2o1 | 1.08 (inactive) |

| SMILES | B-score |
| --- | --- |
| Cc1cc(=O)oc(C)c1C(=O)NCc1ccc(F)cc1 | -0.775 (inactive) |
| CCCN1C2=C(C(=O)CCC2)C(c2ccc(O)c(Br)c2)C2=C1CCCC2=O | 0.273 (inactive) |
| Cc1ccc(C)c(NC(=O)CSc2nnc(Cc3cccn3C)n2-c2ccc(F)cc2)c1 | 0.873 (inactive) |
| OC1CN=C2Sc3ccccc3N2C1 (centres undefined) | -0.000781 (inactive) |
| CSCCC(Nc1nc2ccccc2s1)C(=O)O (centres undefined) | 0.99 (inactive) |
| Cc1ccnc(SCCn2c(N(C)Cc3ccccc3)nc3c2c(=O)n(C)c(=O)n3C)n1 | 0.589 (inactive) |
| CCOC(=O)c1c(-c2ccc(C)cc2C)csc1NC(=O)CSc1nnnn1C | -1.47 (active) |
| Cc1cccc(NC(=O)CSc2nnc(NC(=O)CN3CCOCC3)s2)c1 | -0.445 (inactive) |
| C=C(Br)Cn1c(CCCC)nc2ccccc21 | 0.344 (inactive) |
| C=CCn1c(=S)[nH]c2nc3c(cc2c1=O)COC(C)(C)C3 | -2.69 (active) |
| CCOC(=O)C1=C(CC)Nc2ccccc2N=C1NC(=O)c1cccc(S(=O)(=O)N2CCCC2)c1 | -3.22 (active) |
| CCOC(=O)N1CCN(CC(=O)Nc2cc(C)nn2-c2nc3ccccc3s2)CC1 | -2.41 (active) |
| CCCCNc1nc2c(c(=O)n(C)c(=O)n2C)n1Cc1cccc(OC)c1 | -0.0697 (inactive) |
| CC(C)NS(=O)(=O)c1ccc(NC(=O)c2cccnc2)cc1 | 1.03 (inactive) |
| Cc1ccc2oc(=O)c3cnn(CC(=O)N4CCN(c5ccccn5)CC4)c3c2c1 | 0.00225 (inactive) |
| CCN1C(=O)/C(=C\N2CCN(c3cccc(Cl)c3)CC2)SC1=S | 0.609 (inactive) |
| O=C(CN(c1ccc2c(c1)OCCO2)S(=O)(=O)c1ccccc1)Nc1ccc2c(c1)OCO2 | 0.461 (inactive) |
| O=S(=O)(Nc1ccc2nc(-c3ccco3)[nH]c2c1)c1ccccc1 | -0.153 (inactive) |
| Cc1cccc(C)c1NC(=O)N1CC=C(n2c(=O)[nH]c3ccccc32)CC1 | 0.257 (inactive) |
| O=C(CSc1nc2[nH]ncc2c(=O)n1-c1ccccc1)N1CCCc2ccccc21 | 0.281 (inactive) |
| CCn1c(=N)n(CC(=O)c2cccc(OC)c2)c2ccccc21 | -6.64 (active) |
| O=C(NCC(F)(F)F)Nc1nnc(C(F)(F)F)s1 | -1.96 (active) |
| COc1ccc(-c2noc(COc3ccc(Cl)c(C)c3)n2)cc1 | -0.385 (inactive) |
| COc1ccccc1-c1cc(C(=O)NCCCn2ccnc2)no1 | -0.17 (inactive) |

| SMILES | B-score |
| --- | --- |
| Nc1nnc(SCCN2C(=O)c3ccccc3S2(=O)=O)s1 | 2.64 (active) |
| Cc1ccc(S(=O)(=O)Cn2nnnc2CN2CCN(Cc3ccc4c(c3)OCO4)CC2)cc1 | -0.838 (inactive) |
| Cn1c(CCN2CCCCCC2)nc2cc(NC(=O)Nc3ccccc3)ccc21 | -12.1 (active) |
| CC(C)(C)OC(=O)c1c(N)n(CCCN2CCCC2=O)c2nc3ccccc3nc12 | -1.12 (inactive) |
| Cc1ccc(S(=O)(=O)Nc2ccc3ncccc3c2)cc1 | -3.27 (active) |
| COc1cc(C2C(C(=O)Nc3ccccc3OC)=C(C)Nc3ncnn32)ccc1O (centres undefined) | -0.653 (inactive) |
| COC(=O)C1=C(C)Nc2ncnn2C1c1ccco1 (centres undefined) | 0.342 (inactive) |
| Cc1ccc(C(=O)NC2CCN(C(=O)N3CCOCC3)CC2)cc1 | -0.472 (inactive) |
| O=C(NCCc1ccc(Cl)cc1)C1CC(=O)N(C2CCCCC2)C1 (centres undefined) | -0.27 (inactive) |
| O=C(c1cccs1)N1CCCC(c2nc(-c3ccc(F)cc3)no2)C1 (centres undefined) | -1.27 (inactive) |
| COc1ccc(S(=O)(=O)Nc2ccc(S(=O)(=O)N3CCCCC3)cc2)cc1OC | 0.8 (inactive) |
| CNC(=O)CN1C(=O)c2ccccc2S1(=O)=O | 0.00139 (inactive) |
| CC(C)Oc1ccc(C(=O)Nc2cc(=O)n(C)c(=O)n2C)cc1 | -0.0919 (inactive) |
| O=S1(=O)CC(NCc2ccccc2)C(Nc2ccc(Cl)cc2)C1 (centres undefined) | -0.75 (inactive) |
| Cc1cc(NC(=O)COn2nnc3ccccc32)no1 | -0.00408 (inactive) |
| CCC(=O)c1ccc(OCC(O)CN2CCN(c3cccc(C(F)(F)F)c3)CC2)cc1 (centres undefined) | -3.03 (active) |
| CC(C)(C)NC(=O)C(c1ccco1)N(Cc1ccc2c(c1)OCO2)C(=O)Cn1nnc2ccccc21 (centres undefined) | -0.446 (inactive) |
| COc1ccc(C2C(C(=O)Nc3ccccc3OC)=C(C)Nc3nnnn32)c(OC)c1 (centres undefined) | -0.00786 (inactive) |
| Cn1cc(S(=O)(=O)N2CCC(Cc3ccccc3)CC2)c(=O)n(C)c1=O | 1.21 (inactive) |
| CN(C)CCCNc1c2c(c(C#N)c3nc4ccccc4n13)CCC2 | -3.92 (active) |
| CCC(=O)c1ccc(OCC(O)CN2C(=O)NC(C)(C)C2=O)cc1 (centres undefined) | 0.82 (active) |
| Cn1c(=NC(=O)c2ccco2)sc2cccc(F)c21 | 0.839 (inactive) |
| CCOC(=O)Cn1c(N)c(C(=O)OC)sc1=S | 0.106 (inactive) |
| CCOC(=O)N1CCC(NC(=O)c2cnn3ccccc23)CC1 | 0.733 (inactive) |

| SMILES | B-score |
| --- | --- |
| N#Cc1c2c(c(N3CCN(CCO)CC3)n3c1nc1ccccc13)CCCC2 | -0.206 (inactive) |
| CCOc1ccc(CN(Cc2ccco2)C(c2cccs2)c2nnnn2C(C)(C)C)cc1 (centres undefined) | -0.0188 (inactive) |
| CCOc1cc(/C=N/n2cnnc2)c(Br)cc1O | 0.717 (inactive) |
| CCN1CCCC1CNc1ncnc2c1[nH]c1ccc(F)cc12 (centres undefined) | 0.215 (inactive) |
| CNC(=O)CSc1nnnn1-c1ccc(C)cc1C | -0.461 (inactive) |
| COc1ccccc1CNC(=O)C1CCN(S(C)(=O)=O)CC1 | 0.445 (inactive) |
| Cc1ccc(S(=O)(=O)C(C#N)c2nc3ccccc3nc2N2CCCC2)cc1C (centres undefined) | 0.0971 (inactive) |
| CC1CCCC(C)N1CCCNC(=O)c1cc2c(=O)n(C)c3ccccc3c2n1C (centres undefined) | -3.75 (active) |
| COc1ccc(CSc2nc(N3CCOCC3)c3c(c2C#N)CC(C)(C)OC3)cc1 | 0.045 (inactive) |
| CCCc1nnc(NC(=O)CN2C(=O)c3ccccc3S2(=O)=O)s1 | -0.485 (inactive) |
| COc1ccc(CCNC(=O)CCCCn2c(=O)[nH]c3ccccc3c2=O)cc1OC | -0.359 (inactive) |
| Cc1ccc(Cc2cncc(O)c2)cc1S(=O)(=O)O | -0.895 (inactive) |
| CCS(=O)(=O)N1CCC(C(=O)N2CCN(c3ccccc3)CC2)CC1 | -0.14 (inactive) |
| O=C(Nc1cccc(C(=O)N2CCCC2)c1)c1ccccc1 | 0.0406 (inactive) |
| CCOc1cccc(-c2nn3c(-c4ccccn4)nnc3s2)c1 | -0.924 (inactive) |
| CCN1CCN(c2c(Cl)cccc2NC(=O)c2ccc(Br)o2)CC1 | -6.97 (active) |
| CCOc1ccc(-c2nnc(-c3ccco3)o2)cc1 | 0.158 (inactive) |
| CCCCOCCCNC(=O)c1ccccc1OCC | 0.466 (inactive) |
| COC(=O)c1ccc(NC(=O)C(C)N2C(=O)c3ccccc3C2=O)cc1 (centres undefined) | 0.608 (inactive) |
| COc1ccccc1N1CCN(C(=O)CSc2nnc(-c3ccoc3C)o2)CC1 | -1.48 (inactive) |
| CCC(C)(C(=O)NC1CCCC1)N(C(=O)CNC(C)=O)c1ccc(C)cc1 (centres undefined) | 0.0894 (inactive) |
| Cc1n[nH]c(C)c1S(=O)(=O)N1CCCC(C(=O)NCC2COc3ccccc3O2)C1 (centres undefined) | 0.422 (inactive) |
